The results in this text go back to PMC5540273 (PLoS ONE, 2017).

Each structure is given as a SMILES string.

Among the test systems are CDC2L2; CDK2; CDK3; CDK4-cyclinD1; CDK4-cyclinD3; CDK4; CDK5; CDK7.
What all share (conditions): concentration: 1 μM,replicates: in singlicate; n = 1
Another assay relates to T1, CDC2L5.
T1 construct: gene CDK13

The subject of another assay is T2, CDK11.
T2 construct: gene CDK19
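Note: KINOMEscan kinase panel screen.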

Turning to `O=C(Nc1ccc(Oc2ccc3nc(NC(=O)C4CC4)cn3n2)c(F)c1)c1cccn(-c2ccccc2)c1=O`, the “%Inh” value with CDC2L2 was determined as 6%; in the assay on CDC2L5, 0%; with CDK11 it was 28%; in the assay on CDK2 it was 0%; in the assay with CDK3, 39%; in the assay on CDK4-cyclinD1, 0%. Besides, the “%Inh” value with CDK4-cyclinD3, in the assay on CDK4, with CDK5 and with CDK7 was 0% each time.

As to `CCN1CCN(CCCC(=O)Nc2n[nH]c3nc(-c4ccc(O)cc4)c(Br)cc23)CC1` [SB-731579], the “%Inh” value is listed as 4% in the assay with CDC2L2; 0% in the assay with CDC2L5; 0% with CDK11; 1% in the assay on CDK2; 30% in the assay with CDK3; 99.5% in the assay on CDK4-cyclinD1. The “%Inh” value with CDK4-cyclinD3 is recorded as 95.1%; with CDK4, 22%; in the assay with CDK5, 0%; in the assay on CDK7 it was 94.7%.

On to `COC(=O)c1cccc(NC(=O)NC2CCN(c3ccnc(Nc4cc(OC)c(OC)c(OC)c4)n3)C2)c1` (centres unmarked) [GSK1379767], for which the “%Inh” value with CDC2L2 is listed as 36%; in the assay on CDC2L5 it was 0%; with CDK11, 24%; in the assay with CDK2, 0%; with CDK3 it was 12%; in the assay with CDK4-cyclinD1, 27%. Further, the “%Inh” value in the assay with CDK4-cyclinD3 stood at 0%; with CDK4 it was 37%; with CDK5, 0%; in the assay with CDK7, 16%.

Take `FC(F)(F)c1cc(Br)cc(Nc2nccc(-c3cnn4ncccc34)n2)c1` [GW810578]: the “%Inh” value came to 7% in the assay with CDC2L2; 0% in the assay with CDC2L5; 0% in the assay with CDK11; 39% with CDK2; 73% with CDK3; 16% in the assay with CDK4-cyclinD1. The “%Inh” value came out at 52% in the assay with CDK4-cyclinD3, 8% with CDK4, 37% in the assay on CDK5 and 98.9% in the assay with CDK7.

Take `C[C@@H](Oc1cc(-n2cnc3cc(-c4cnn(C)c4)ccc32)sc1C(N)=O)c1ccccc1Cl` [GSK580432]: the “%Inh” value amounted to 0% in the assay with CDC2L2; 0% in the assay on CDC2L5; 28% in the assay on CDK11; 26% in the assay with CDK2; 20% with CDK3; 0% in the assay on CDK4-cyclinD1. Also, the “%Inh” value in the assay on CDK4-cyclinD3 was determined as 3%; in the assay on CDK4 it was 18%; in the assay on CDK5 it was 0%; in the assay on CDK7 it was 0%.

With `N#Cc1cccc(C(=O)NC2CCN(c3ccnc(Nc4ccc(F)cc4)n3)C2)c1` (centres unmarked) [GSK1379708], the “%Inh” value amounted to 0% with CDC2L2; 0% with CDC2L5; 4% with CDK11; 0% in the assay on CDK2; 0% with CDK3; 0% in the assay on CDK4-cyclinD1. Besides, the “%Inh” value amounted to 0% in the assay with CDK4-cyclinD3, 10% in the assay with CDK4, 0% with CDK5 and 0% in the assay with CDK7.

As for `CCNCC(Cc1ccccc1)NC(=O)c1cc(Br)c(-c2ccnc3[nH]ccc23)s1.Cl.Cl` (centres unmarked) [GSK1383280], the “%Inh” value in the assay on CDC2L2 was 22%; in the assay on CDC2L5, 0%; in the assay with CDK11 it was 39%; in the assay on CDK2, 0%; in the assay with CDK3, 12%; in the assay with CDK4-cyclinD1, 0%. The “%Inh” value in the assay on CDK4-cyclinD3 came out at 6%; in the assay on CDK4, 0%; in the assay on CDK5, 0%; in the assay with CDK7, 24%.

Take `CS(=O)c1ccc(-c2coc3ccc(-c4n[nH]c(=O)o4)cc23)cc1` (centres unmarked): the “%Inh” value in the assay on CDC2L2 is 0%; with CDC2L5, 36%; in the assay on CDK11 it was 96.9%; with CDK2 it was 0%; in the assay on CDK3, 4%; in the assay on CDK4-cyclinD1, 0%. In addition, the “%Inh” value came out at 0% in the assay on CDK4-cyclinD3, 10% with CDK4, 0% with CDK5 and 38% in the assay on CDK7.

Regarding `CN1CCN(CCNc2nc3cc(Oc4ccc(NC(=O)Nc5cc(C(F)(F)F)ccc5F)cc4)ccc3[nH]2)CC1.Cl.Cl` [GW768504], the “%Inh” value in the assay with CDC2L2 was found to be 7%; in the assay with CDC2L5, 0%; in the assay with CDK11, 47%; in the assay on CDK2 it was 0%; in the assay on CDK3, 6%; in the assay with CDK4-cyclinD1, 0%. For the same molecule, the “%Inh” value with CDK4-cyclinD3 is given as 0%; in the assay on CDK4 it was 2%; in the assay with CDK5 it was 0%; with CDK7, 96.6%.

As for `CNC(=O)c1ccccc1Nc1nc(Nc2cccc(CS(C)(=O)=O)c2)ncc1C.O=CO` [GSK1520489], the “%Inh” value was determined as 0% with CDC2L2; 0% in the assay on CDC2L5; 0% in the assay on CDK11; 16% in the assay on CDK2; 36% in the assay with CDK3; 0% in the assay with CDK4-cyclinD1. In addition, the “%Inh” value in the assay with CDK4-cyclinD3 turned out to be 19%; in the assay with CDK4, 30%; in the assay with CDK5, 0%; with CDK7, 89%.

On to `Cc1ccc(C(=O)Nc2ccc(Oc3ccc4nc(NC(=O)C5CC5)cn4c3)c(F)c2)c(=O)n1-c1ccccc1`, for which the “%Inh” value is given as 7% in the assay with CDC2L2; 0% in the assay on CDC2L5; 88% in the assay on CDK11; 1% in the assay with CDK2; 36% with CDK3; 21% in the assay with CDK4-cyclinD1. In addition, the “%Inh” value in the assay with CDK4-cyclinD3 is 0%; in the assay with CDK4, 0%; in the assay with CDK5 it was 0%; in the assay on CDK7, 76%.

With `O=C(NOCC1CC1)c1cc(Br)c(F)c(F)c1Nc1ccc(I)cc1Cl`, the “%Inh” value in the assay on CDC2L2 is recorded as 0%; with CDC2L5, 0%; in the assay with CDK11, 0%; in the assay on CDK2, 0%; in the assay with CDK3, 14%; in the assay with CDK4-cyclinD1 it was 0%. Further, the “%Inh” value with CDK4-cyclinD3 came out at 17%; in the assay on CDK4 it was 14%; in the assay on CDK5, 0%; in the assay on CDK7 it was 0%.

In the case of `O=C(Nc1ccccc1)c1cccc(Oc2ccc3nccn3n2)c1`, the “%Inh” value with CDC2L2 turned out to be 28%; with CDC2L5 it was 0%; with CDK11, 0%; with CDK2, 0%; in the assay with CDK3, 15%; in the assay with CDK4-cyclinD1, 11%. Further, the “%Inh” value is 6% with CDK4-cyclinD3, 22% in the assay with CDK4, 0% with CDK5 and 12% with CDK7.

As for `C[C@@H]1CCN(C(=O)N2CCCC2)C[C@@H]1N(C)c1ncnc2[nH]ccc12`, the “%Inh” value in the assay on CDC2L2 was determined as 0%; in the assay on CDC2L5, 6%; with CDK11, 2%; with CDK2, 0%; with CDK3, 15%; in the assay with CDK4-cyclinD1, 21%. Further, the “%Inh” value in the assay on CDK4-cyclinD3 is on record as 8%; in the assay with CDK4, 11%; in the assay on CDK5 it was 18%; with CDK7, 34%.

In the case of `Nc1nccc(-c2ccc3c(N)n[nH]c3c2)n1` [GSK1034945], the “%Inh” value is reported as 4% in the assay with CDC2L2; 0% with CDC2L5; 37% with CDK11; 0% with CDK2; 13% in the assay on CDK3; 0% in the assay with CDK4-cyclinD1. Besides, the “%Inh” value in the assay on CDK4-cyclinD3 is 0%; with CDK4 it was 1%; in the assay on CDK5 it was 0%; with CDK7 it was 0%.

With `COc1cccc(C2=C(Nc3cccc(Cl)c3)C(=O)NC2=O)c1` [SB-341556], the “%Inh” value in the assay on CDC2L2 is 0%; with CDC2L5, 0%; in the assay with CDK11, 0%; with CDK2 it was 7%; with CDK3, 4%; with CDK4-cyclinD1 it was 0%. The “%Inh” value in the assay with CDK4-cyclinD3 is 14%; in the assay with CDK4, 0%; with CDK5, 0%; in the assay on CDK7, 14%.

With `COc1cc2c(Nc3ccc(NC(=O)c4ccccc4)cc3)ncnc2cc1OCCCN1CCOCC1` [GSK301329], the “%Inh” value was 7% in the assay on CDC2L2; 0% in the assay with CDC2L5; 0% in the assay with CDK11; 0% with CDK2; 2% with CDK3; 0% in the assay on CDK4-cyclinD1. For the same molecule, the “%Inh” value amounted to 0% in the assay with CDK4-cyclinD3, 7% in the assay with CDK4, 0% in the assay on CDK5 and 24% in the assay on CDK7.
